In PubChem BioAssay (Tox21):
Records with an inconclusive call do not appear. Entries that show only a call come without a potency. Unmarked numbers belong to inactive results. The source made the active and inactive calls. Unless noted, the call rests on the fitted dose curve; in most records, active means well fitted curve in the direction sought with a large enough effect in the repeat runs; inconclusive means weak or mixed curves; inactive means no such curve, though single readings can be large; an effect the other way counts as inactive or inconclusive.

Legend:
[1] = qHTS assay to identify aromatase inhibitors - cell viability counter screen (AID 743084);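 further: cells stimulated with testosterone during compound exposure; nearly all actives have a fitted effect of over 55% in size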
[2] = target: Aryl hydrocarbon receptor (Homo sapiens) (UniProt P35869); assay: qHTS assay to identify small molecule that activate the aryl hydrocarbon receptor (AhR) signaling pathway (AID 743085); further: nearly all actives have a fitted effect of over 15% in size; further: potency means the concentration at half of the fitted maximal effect;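 on activation: HG2L7.5c1 human HepG2 liver cells with stably integrated DRE-driven firefly reporter; series mostly up to about 70 µM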
Outline: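 Stably transfected human liver carcinoma cells (HG2L7.5c1; 20 DRE-firefly luciferase) were incubated 5 h, dosed, and kept 24 h at 37C. Agonism was scored from increased luciferase luminescence.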

[3] = qHTS assay to identify small molecule that activate the aryl hydrocarbon receptor (AhR) signaling pathway - cell viability counter screen (AID 743086);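 further: HepG2 liver cells carrying the AhR DRE luciferase reporter; series mostly up to about 70 µM; nearly all actives have a fitted effect of over 45% in size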
Outline: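 HepG2-AhR-luc (HG2L7.5c1) cells, 4000/well, treated 24 h at 37 C with compound; viability measured as CellTiter-Fluor fluorescence after 30 min in the same wells as the luciferase read.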

[4] = target: Peroxisome proliferator-activated receptor gamma (Homo sapiens) (UniProt P37231); assay: qHTS assay to identify small molecule agonists of the peroxisome proliferator-activated receptor gamma (PPARg) signaling pathway (AID 743094; active means well fitted activation curve with a large enough effect in the signal ratio in the repeat runs, not every such curve was filed as active; the % refers to the signal ratio)
Outline: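 Cells from the PPARg UAS-bla HEK293H line are plated and incubated 5 h at 37C. Compounds in DMSO are pinned in and left 17 h at 37C. LiveBLAzer B/G substrate is then added for 1 h at room temperature before fluorescence is measured.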

[5] = target: Peroxisome proliferator-activated receptor gamma (Homo sapiens) (UniProt P37231); assay: qHTS assay to identify small molecule antagonists of the peroxisome proliferator-activated receptor gamma (PPARg) signaling pathway (AID 743191; calls by dose curve; further: series mostly up to about 63 µM; nearly all actives have a fitted effect of over 30% in size)
Outline: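 GeneBLAzer PPARg UAS-bla HEK293H cells, 5 h post-plating, exposed to compounds 17 h at 37C. LiveBLAzer B/G FRET substrate added for 1 h at room temperature; beta-lactamase reporter read by fluorescence intensity.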

[6] = qHTS assay to identify small molecule antagonists of the peroxisome proliferator-activated receptor gamma (PPARg) signaling pathway - cell viability counter screen (AID 743194); further: nearly all actives have a fitted effect of over 55% in size
Outline: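 Cytotoxicity counter screen in PPARg-bla HEK293H cells, same wells as reporter assay. Compounds plus 50 nM rosiglitazone (final) for 17 h at 37 C, then viability read by CellTiter-Glo luminescence.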

[7] = qHTS assay for small molecule agonists of the antioxidant response element (ARE) signaling pathway (AID 743202; active means well fitted activation curve with a large enough effect in the signal ratio in the repeat runs, not every such curve was filed as active; the % refers to the signal ratio)
Outline: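 HepG2 ARE-bla reporter line, 2,000 cells/well; 5 h preincubation 37 C/5% CO2; compound (DMSO) 16 h 37 C; B/G FRET substrate 2 h RT; fluorescence intensity.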

[8] = qHTS assay for small molecule agonists of the antioxidant response element (ARE) signaling pathway - cell viability counter screen (AID 743203; calls by dose curve; further: nearly all actives have a fitted effect of over 55% in size)
Outline: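 Cytotoxicity was tested in parallel with the ARE reporter screen. ARE-bla HepG2 cells were exposed to compounds for 16 hrs, and viability was taken from CellTiter-Glo luminescence.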

[9] = qHTS assay for small molecule activators of the heat shock response signaling pathway - cell viability counter screen (AID 743209); further: nearly all actives have a fitted effect of over 50% in size
Outline: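 Cytotoxicity counter screen run in parallel with the HSE beta-lactamase reporter, using the same wells. HeLa HSE-bla cells received compound for 5 h at 37 C; ATP-based CellTiter-Glo luminescence was measured after 30 min at room temperature.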

[10] = qHTS assay for small molecule activators of the heat shock response signaling pathway (AID 743210; active means well fitted activation curve with a large enough effect in the signal ratio in the repeat runs, with a control signal flat, not every such curve was filed as active; the % refers to the signal ratio;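 further: HeLa cells with beta-lactamase reporter driven by heat shock elements; series mostly up to about 63 µM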)
Outline: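 Beta-lactamase reporter read-out: FRET substrate fluorescence after 2.5 h at RT, following 5 h compound treatment at 37 C of HeLa cells carrying HSE-driven bla reporter; quantitative HTS format.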

[11] = target: Peroxisome proliferator-activated receptor delta (Homo sapiens) (UniProt Q03181); assay: qHTS assay to identify small molecule agonists of the peroxisome proliferator-activated receptor delta (PPARd) signaling pathway (AID 743212; calls by dose curve)
Outline: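 Read-out: beta-lactamase FRET fluorescence after 2 h room-temperature incubation with LiveBLAzer B/G substrate. Cells were HEK293H carrying a UAS-bla reporter for PPARd, treated at 37 C with DMSO-dissolved compounds.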

[12] = qHTS assay to identify small molecule antagonists of the peroxisome proliferator-activated receptor delta (PPARd) signaling pathway - cell viability counter screen (AID 743213); further: nearly all actives have a fitted effect of over 50% in size
Outline: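 Viability counter-screen, qHTS format: PPARd-bla HEK293H, L165041 300 nM final, 17 h compound exposure at 37 C, CellTiter-Glo luminescence after 30 min RT.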

[13] = target: Peroxisome proliferator-activated receptor delta (Homo sapiens) (UniProt Q03181); assay: qHTS assay to identify small molecule antagonists of the peroxisome proliferator-activated receptor delta (PPARd) signaling pathway (AID 743215; active means well fitted inhibition curve with a large enough effect in the signal ratio in the repeat runs, not every such curve was filed as active; the % refers to the signal ratio;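 further: cells stimulated with agonist L165041 at 300 nM final during compound exposure; series mostly up to about 62 µM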)
Outline: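 Cells: HEK293H with a UAS-driven beta-lactamase reporter responsive to PPARd. Compounds were co-added with L165041 (300 nM, final) and incubated 17 h at 37 C before a 2 h room-temperature FRET substrate step and fluorescence reading.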

[14] = qHTS assay to identify small molecule agonists of the farnesoid-X-receptor (FXR) signaling pathway - cell viability counter screen (AID 743218); further: nearly all actives have a fitted effect of over 45% in size
Outline: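 Cells were seeded, left 5 h at 37 C and 5% CO2, then dosed with compound in DMSO for 16 h. After the beta-lactamase FRET read, CellTiter-Glo was added and luminescence measured 30 min later.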

[15] = qHTS assay to identify small molecule antagonists of the farnesoid-X-receptor (FXR) signaling pathway - cell viability counter screen (AID 743221; active means well fitted cell-killing curve with a large enough effect in the repeat runs, not every such curve was filed as active; further: nearly all actives have a fitted effect of over 50% in size)
Outline: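 Here viability was scored by luminescence after CellTiter-Glo addition to wells already read for beta-lactamase. Prior treatment: compound plus CDCA (50 uM final), 16 h, 37 C, HEK 293T FXR-bla cells.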

[16] = target: Vitamin D3 receptor (Homo sapiens) (UniProt P11473); assay: qHTS assay to identify small molecule antagonists of the vitamin D receptor (VDR) signaling pathway (AID 743223; active means well fitted inhibition curve with a large enough effect in the signal ratio in the repeat runs, not every such curve was filed as active; the % refers to the signal ratio)
Outline: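 Inhibition of agonist-driven VDR signalling is scored in VDR-bla cells: 3 nM final 1alpha,25-dihydroxyvitamin D3 plus compound, 16 h at 37C, then beta-lactamase detection by FRET substrate fluorescence after 2 h.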

[17] = qHTS assay to identify small molecule agonists of the peroxisome proliferator-activated receptor delta (PPARd) signaling pathway - cell viability counter screen (AID 743211); further: nearly all actives have a fitted effect of over 55% in size
Outline: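 In the same wells used for beta-lactamase reporter measurement, cytotoxicity is scored by CellTiter-Glo. HEK293H PPARd-bla cells receive compound for 17 h at 37C following a 5 h settling period.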

[18] = target: Vitamin D3 receptor (Homo sapiens) (UniProt P11473); assay: qHTS assay to identify small molecule agonists of the vitamin D receptor (VDR) signaling pathway (AID 743222; calls by dose curve)
Outline: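 Cells carrying a VDR-driven beta-lactamase reporter are seeded at 2,000 per well and rested 4 h. Compounds in DMSO are added for 16 h at 37C, and FRET substrate fluorescence is measured after 2 h at room temperature.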

[19] = target: Bile acid receptor (Homo sapiens) (UniProt Q96RI1); assay: qHTS assay to identify small molecule agonists of the farnesoid-X-receptor (FXR) signaling pathway (AID 743220; active means well fitted activation curve with a large enough effect in the signal ratio in the repeat runs, not every such curve was filed as active; the % refers to the signal ratio)
Outline: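 FXR-UAS-bla HEK 293T cells carrying a UAS-driven beta-lactamase reporter were plated for 5 h at 37C/5% CO2, then exposed to DMSO-dissolved Tox21 10K compounds for 16 h at 37C. A LiveBLAzer B/G FRET substrate was loaded for 2 h at room temperature before fluorescence reading.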

[20] = target: Bile acid receptor (Homo sapiens) (UniProt Q96RI1); assay: qHTS assay to identify small molecule antagonists of the farnesoid-X-receptor (FXR) signaling pathway (AID 743217; active means well fitted inhibition curve with a large enough effect in the signal ratio in the repeat runs, not every such curve was filed as active; the % refers to the signal ratio)
Outline: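 Cells carrying a UAS-driven beta-lactamase reporter (GeneBLAzer FXR-UAS-bla HEK 293T) were plated and rested 5 h at 37 °C. Compounds in DMSO were added alongside chenodeoxycholic acid agonist at 50 uM final and left 16 h at 37 °C before FRET substrate readout.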

Sequence of Peroxisome proliferator-activated receptor delta (Homo sapiens) (Q03181 whole entry, looked up): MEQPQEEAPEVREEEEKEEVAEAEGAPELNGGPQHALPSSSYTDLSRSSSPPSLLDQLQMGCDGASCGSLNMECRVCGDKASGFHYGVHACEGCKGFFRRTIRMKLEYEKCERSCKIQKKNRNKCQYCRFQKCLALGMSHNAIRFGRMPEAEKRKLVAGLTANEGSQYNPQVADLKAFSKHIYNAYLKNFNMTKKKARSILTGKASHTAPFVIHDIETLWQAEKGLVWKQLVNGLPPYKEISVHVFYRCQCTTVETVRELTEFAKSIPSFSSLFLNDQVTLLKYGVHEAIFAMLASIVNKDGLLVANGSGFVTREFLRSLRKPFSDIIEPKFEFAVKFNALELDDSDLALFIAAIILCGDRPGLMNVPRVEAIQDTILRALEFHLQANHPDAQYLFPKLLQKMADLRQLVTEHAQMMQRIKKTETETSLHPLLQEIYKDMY
Sequence of Bile acid receptor (Homo sapiens) (Q96RI1 whole entry, looked up): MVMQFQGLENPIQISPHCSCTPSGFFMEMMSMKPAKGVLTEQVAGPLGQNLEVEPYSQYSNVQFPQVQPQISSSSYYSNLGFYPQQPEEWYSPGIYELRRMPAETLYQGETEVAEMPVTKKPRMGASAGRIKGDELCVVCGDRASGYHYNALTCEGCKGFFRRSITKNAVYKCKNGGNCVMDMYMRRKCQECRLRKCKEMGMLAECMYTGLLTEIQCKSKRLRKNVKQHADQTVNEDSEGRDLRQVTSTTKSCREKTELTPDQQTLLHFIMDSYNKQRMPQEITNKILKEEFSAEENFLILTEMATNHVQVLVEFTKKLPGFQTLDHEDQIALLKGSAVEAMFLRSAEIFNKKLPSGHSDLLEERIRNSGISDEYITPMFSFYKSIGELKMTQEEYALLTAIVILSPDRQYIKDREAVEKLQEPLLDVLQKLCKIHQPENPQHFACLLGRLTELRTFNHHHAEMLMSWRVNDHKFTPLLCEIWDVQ
Sequence of Peroxisome proliferator-activated receptor gamma (Homo sapiens) (P37231 whole entry, looked up): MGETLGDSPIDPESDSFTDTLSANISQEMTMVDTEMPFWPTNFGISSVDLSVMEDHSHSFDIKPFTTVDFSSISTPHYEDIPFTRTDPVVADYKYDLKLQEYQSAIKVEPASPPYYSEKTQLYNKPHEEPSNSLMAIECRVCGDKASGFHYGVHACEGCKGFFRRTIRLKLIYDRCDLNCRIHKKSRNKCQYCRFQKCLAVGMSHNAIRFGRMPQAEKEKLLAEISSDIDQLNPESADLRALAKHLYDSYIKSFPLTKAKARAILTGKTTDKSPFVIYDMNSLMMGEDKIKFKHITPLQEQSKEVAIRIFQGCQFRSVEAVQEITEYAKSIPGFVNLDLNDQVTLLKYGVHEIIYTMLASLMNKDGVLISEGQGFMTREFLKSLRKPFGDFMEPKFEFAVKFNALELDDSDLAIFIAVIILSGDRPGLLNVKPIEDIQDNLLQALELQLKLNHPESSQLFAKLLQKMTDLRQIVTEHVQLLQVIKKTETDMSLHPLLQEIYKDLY
Sequence of Aryl hydrocarbon receptor (Homo sapiens) (P35869 whole entry, looked up): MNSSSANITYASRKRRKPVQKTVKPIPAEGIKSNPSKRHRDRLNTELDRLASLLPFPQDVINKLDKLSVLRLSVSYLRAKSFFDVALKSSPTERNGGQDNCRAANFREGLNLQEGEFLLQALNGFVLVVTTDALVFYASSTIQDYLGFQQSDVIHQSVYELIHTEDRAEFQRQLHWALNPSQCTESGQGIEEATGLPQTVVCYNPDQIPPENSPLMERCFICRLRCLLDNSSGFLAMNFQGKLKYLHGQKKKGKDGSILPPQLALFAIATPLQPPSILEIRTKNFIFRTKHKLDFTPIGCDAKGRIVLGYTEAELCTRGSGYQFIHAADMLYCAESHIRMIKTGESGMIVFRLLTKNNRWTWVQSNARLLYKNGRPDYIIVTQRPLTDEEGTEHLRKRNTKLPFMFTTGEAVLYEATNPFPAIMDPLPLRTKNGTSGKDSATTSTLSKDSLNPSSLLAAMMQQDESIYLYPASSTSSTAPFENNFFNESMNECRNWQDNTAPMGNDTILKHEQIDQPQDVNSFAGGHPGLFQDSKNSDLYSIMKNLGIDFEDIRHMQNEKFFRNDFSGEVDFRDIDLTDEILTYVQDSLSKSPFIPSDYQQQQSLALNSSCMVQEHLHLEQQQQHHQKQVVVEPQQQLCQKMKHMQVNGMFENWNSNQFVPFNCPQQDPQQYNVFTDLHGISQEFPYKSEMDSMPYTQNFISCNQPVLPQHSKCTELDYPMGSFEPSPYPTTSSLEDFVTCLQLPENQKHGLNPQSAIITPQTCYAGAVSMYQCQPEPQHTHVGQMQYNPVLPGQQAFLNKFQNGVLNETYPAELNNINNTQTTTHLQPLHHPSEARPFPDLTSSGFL
Sequence of Vitamin D3 receptor (Homo sapiens) (P11473 whole entry, looked up): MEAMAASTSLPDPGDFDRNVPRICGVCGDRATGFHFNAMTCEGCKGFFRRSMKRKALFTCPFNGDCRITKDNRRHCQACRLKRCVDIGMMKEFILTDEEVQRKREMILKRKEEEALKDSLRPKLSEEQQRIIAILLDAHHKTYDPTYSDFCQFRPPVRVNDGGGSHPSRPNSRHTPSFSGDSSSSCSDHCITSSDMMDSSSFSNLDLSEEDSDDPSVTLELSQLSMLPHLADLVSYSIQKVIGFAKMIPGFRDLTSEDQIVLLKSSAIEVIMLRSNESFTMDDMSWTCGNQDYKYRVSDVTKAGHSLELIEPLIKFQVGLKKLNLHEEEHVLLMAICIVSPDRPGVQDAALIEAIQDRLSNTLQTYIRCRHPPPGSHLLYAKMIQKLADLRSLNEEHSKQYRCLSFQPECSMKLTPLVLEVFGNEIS

SMILES	Potency [1]	Potency [2]	Potency [3]	outcome [4]	Potency [5]	outcome [6]	Potency [7]	outcome [8]	outcome [9]	outcome [10]	outcome [11]	outcome [12]	outcome [13]	Potency [14]	outcome [15]	outcome [16]	outcome [17]	outcome [18]	Potency [19]	Potency [20]
O=C(OCC(COC(=O)c1cccnc1)(COC(=O)c1cccnc1)COC(=O)c1cccnc1)c1cccnc1	inactive	inactive	inactive	inactive	inactive	inactive	inactive	inactive	inactive	inactive	inactive	inactive	inactive	inactive	inactive	inactive	–	–	–	–
C=C(C)C1CCC(C)(O)CC1 (stereo not drawn)	inactive	inactive	inactive	inactive	inactive	inactive	inactive	inactive	inactive	inactive	–	inactive	inactive	inactive	–	inactive	inactive	inactive	–	–
O=C(NCCc1c[nH]c2ccccc12)c1cccnc1	inactive	13.3 µM (active)	inactive	inactive	inactive	inactive	inactive	inactive	inactive	inactive	–	inactive	–	inactive	inactive	inactive	inactive	inactive	inactive	–
C[C@@H](Oc1ccc(CNC(=O)c2cccnc2Oc2ccc3c(c2)OCO3)c(F)c1)C(=O)O	inactive	inactive	inactive	inactive	inactive	inactive	inactive	inactive	inactive	inactive	inactive	inactive	inactive	inactive	inactive	inactive	inactive	inactive	inactive	inactive
COc1cc(C(=S)N2CCOCC2)cc(OC)c1OC	inactive	inactive	inactive	inactive	inactive	inactive	inactive	inactive	inactive	inactive	–	inactive	inactive	inactive	inactive	inactive	inactive	inactive	inactive	–
Cc1cc2cc3c(C)cc(=O)oc3c(C)c2o1	inactive	inactive	inactive	inactive	inactive	inactive	inactive	inactive	inactive	inactive	–	–	inactive	inactive	–	inactive	inactive	inactive	–	–
CCCC(=O)C(C)=O	inactive	inactive	inactive	inactive	inactive	inactive	inactive	inactive	inactive	inactive	–	–	inactive	inactive	inactive	–	inactive	inactive	inactive	–
CC(=O)c1sc(C)nc1C	inactive	inactive	inactive	inactive	inactive	inactive	inactive	inactive	inactive	inactive	inactive	inactive	inactive	inactive	inactive	inactive	inactive	inactive	inactive	inactive
C=C1CC/C=C(\C)CC[C@@H]2[C@@H]1CC2(C)C	inactive	inactive	inactive	inactive	inactive	inactive	inactive	inactive	inactive	inactive	–	inactive	–	inactive	inactive	inactive	inactive	inactive	inactive	inactive
COCCOCCOCCOCCOCCO	inactive	inactive	inactive	inactive	inactive	inactive	inactive	inactive	inactive	inactive	inactive	inactive	inactive	inactive	inactive	inactive	inactive	inactive	–	–
CC(=C(CCOC(=O)C(C)C)SSC(CCOC(=O)C(C)C)=C(C)N(C=O)Cc1cnc(C)nc1N)N(C=O)Cc1cnc(C)nc1N	inactive	inactive	inactive	inactive	inactive	inactive	inactive	inactive	inactive	inactive	inactive	inactive	inactive	inactive	inactive	inactive	inactive	inactive	inactive	inactive
COC(=O)CCc1ccc(OCC(O)CNC(C)C)cc1 (stereo not drawn)	inactive	inactive	inactive	inactive	inactive	inactive	inactive	inactive	inactive	inactive	–	inactive	–	inactive	–	inactive	inactive	inactive	–	–
c1ccc2nccnc2c1	inactive	inactive	inactive	inactive	inactive	inactive	inactive	inactive	inactive	inactive	–	–	–	inactive	inactive	inactive	inactive	inactive	inactive	–
O=C(CS(=O)Cc1ccco1)NC/C=C\COc1cc(CN2CCCCC2)ccn1 (stereo not drawn)	inactive	inactive	inactive	inactive	inactive	inactive	inactive	inactive	inactive	inactive	inactive	inactive	inactive	inactive	–	inactive	–	inactive	inactive	inactive
CNC(=O)[C@H]1O[C@@H](n2cnc3c(NCc4cc(Cl)ccc4OCc4cc(C)no4)ncnc32)[C@H](O)[C@@H]1N	inactive	inactive	inactive	inactive	inactive	inactive	inactive	inactive	inactive	inactive	–	inactive	inactive	inactive	inactive	inactive	inactive	inactive	inactive	–
CC(=O)NCCCCCC(=O)O	inactive	inactive	inactive	inactive	inactive	inactive	inactive	inactive	inactive	inactive	inactive	–	inactive	inactive	inactive	inactive	inactive	inactive	–	–
